Experimental data from PubChem BioAssay (NCATS).
Inconclusive results are not listed. Activity calls are given as the source filed them. Calls come from the whole dose curve; as a rule, active = well fitted curve in the direction sought with a large enough effect; inconclusive = small, poorly fitted or top-dose-only effect, or another doubt; inactive = no such curve, though single readings can be large; an effect the other way counts as inactive or inconclusive.

Key:
[1] = Quantitative highthroughput screen to assess conditional lethalithy of NOMO1 cells grown in RPMI1640 with untreated serum (RPMI+s) (AID 1963876); note: nearly all actives have a fitted effect of over 35% in size; note: potency is the fitted concentration of half-maximal effect;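 for viability: 100% = DMSO wells and 0% = empty wells without cells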
In short: (§1)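 Each medium arm—HPLM with 10% dialyzed FBS, or RPMI1640 with 5 mM glucose and 10% untreated or dialyzed FBS—was screened against an 11-point, 3-fold compound titration for 48 h at 37 °C, with CellTiter-Glo luminescence as endpoint.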

[2] = Quantitative highthroughput screen to assess conditional lethalithy of NOMO1 cells grown in Human Plasma-Like Medium with dialyzed fetal bovine serum (HPLM+ds) (AID 1963878); note: nearly all actives have a fitted effect of over 35% in size; note: potency is the fitted concentration of half-maximal effect;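 for viability: 100% = DMSO wells and 0% = empty wells on each plate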
In short: as §1

[3] = Quantitative highthroughput screen to assess conditional lethalithy of P12 Ichikawa cells grown in Human Plasma-Like Medium with dialyzed fetal bovine serum (HPLM+ds) (AID 1963879); details: Potency: viability; note: nearly all actives have a fitted effect of over 35% in size; note: potency is the fitted concentration of half-maximal effect; for viability: series mostly up to about 46 µM
In short: as §1

[4] = Quantitative highthroughput screen to assess conditional lethalithy of P12 Ichikawa cells grown in RPMI1640 with untreated serum (RPMI+s) (AID 1963881); details: Potency: viability; note: nearly all actives have a fitted effect of over 35% in size; note: potency is the fitted concentration of half-maximal effect;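 for viability: series mostly up to about 46 µM; 100% = DMSO wells and 0% = empty wells without cells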
In short: as §1

[5] = Quantitative highthroughput screen to assess conditional lethalithy of SEM cells grown in Human Plasma-Like Medium with dialyzed fetal bovine serum (HPLM+ds) (AID 1963882); note: nearly all actives have a fitted effect of over 35% in size; note: potency is the fitted concentration of half-maximal effect; for viability: series mostly up to about 46 µM
In short: as §1

[6] = Quantitative highthroughput screen to assess conditional lethalithy of SEM cells grown in RPMI1640 with dialyzed fetal bovine serum (RPMI+ds) (AID 1963884); note: nearly all actives have a fitted effect of over 35% in size; note: potency is the fitted concentration of half-maximal effect;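 for viability: series mostly up to about 46 µM; 100% = DMSO control wells and 0% = empty wells without cells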
In short: as §1

[7] = Quantitative highthroughput screen to assess conditional lethalithy of P12 Ichikawa cells grown in RPMI1640 with dialyzed fetal bovine serum (RPMI+ds) (AID 1963880); details: Potency: P12-Ichikawa viability; note: nearly all actives have a fitted effect of over 35% in size; note: potency is the fitted concentration of half-maximal effect;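 for viability: 100% = DMSO wells and 0% = empty wells on each plate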
In short: as §1

[8] = Quantitative highthroughput screen to assess conditional lethalithy of SEM cells grown in RPMI1640 with unreated serum (RPMI+s) (AID 1963883); note: nearly all actives have a fitted effect of over 35% in size; note: potency is the fitted concentration of half-maximal effect;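 for viability: 100% = DMSO wells and 0% = empty wells without cells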
In short: as §1

[9] = Quantitative highthroughput screen to assess conditional lethalithy of NOMO1 cells grown in RPMI1640 with dialyzed fetal bovine serum (RPMI+ds) (AID 1963877);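 note: series mostly up to about 46 µM; 100% = DMSO control wells and 0% = empty wells; nearly all actives have a fitted effect of over 30% in size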
In short: as §1

[10] = Cellular viability qHTS for adrenocortical cancer (ACC) cell line NCI-H295R (AID 1963990); note: nearly all actives have a fitted effect of over 60% in size; note: potency is the fitted concentration of half-maximal effect
In short: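 Adrenocortical carcinoma cells, suspended at 300 000 cells/mL in serum-free DMEM plus ITS, rested overnight before pin transfer of compound. After two days' incubation, ATP-dependent luminescence was recorded and curve-fitted.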

[11] = Cellular viability qHTS for adrenocortical cancer (ACC) cell line SW-13 (AID 1963989); details: SW-13 ACC cells viability, CellTiter-Glo, 48 h; activity (max response): hits give low values; note: nearly all actives have a fitted effect of over 65% in size; note: potency is the fitted concentration of half-maximal effect;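 for activity (max response): cells grown in serum-free medium with ITS supplement; % is set by controls: 0 for no effect and ±100 for the full control effect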
In short: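 IC50 and maximal-response values come from four-parameter logistic fits of titration data. SW-13 cells in serum-free medium received compounds (up to 46 uM final) for 48 h before CellTiter-Glo luminescence.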

CN(C)N=Nc1nc[nH]c1C(N)=O
active: Potency [3] 2.64 µM | Potency [4] 2.09 µM | Potency [6] 0.833 µM
inactive: Potency [1] | Potency [2] | Potency [5]

O=C(CCCN1CCC(O)(c2ccc(Cl)cc2)CC1)c1ccc(F)cc1
inactive: Potency [1] | Potency [2] | Potency [3] | Potency [7] | Potency [8] | Potency [6]

O=S(=O)(N=Cc1c(O)ccc2ccccc12)c1cccs1
active: Potency [3] 16.6 µM
inactive: Potency [1] | Potency [7] | Potency [4] | Potency [6]

CC(=O)O[C@H]1C[C@@H]2CC[C@H]3[C@H]4C[C@H]([N+]5(C)CCCCC5)[C@@H](OC(C)=O)[C@@]4(C)CC[C@@H]3[C@@]2(C)C[C@H]1N1CCCCC1
inactive: Potency [1] | Potency [3] | Potency [7] | Potency [4] | Potency [5] | Potency [8] | Potency [6]

C[C@@H]1O[C@@H](O[C@H]2CC[C@@]3(C)[C@H](CC[C@@H]4[C@H]3C[C@@H](O)[C@]3(C)[C@@H](C5=CC(=O)OC5)CC[C@]43O)C2)C[C@H](O)[C@@H]1O[C@H]1C[C@H](O)[C@H](O[C@H]2C[C@H](O)[C@@H](O)[C@@H](C)O2)[C@H](C)O1 (stereo in doubt)
active: Potency [1] 0.605 µM | Potency [2] 0.191 µM | Potency [7] 0.191 µM | Potency [4] 0.27 µM | Potency [5] 0.0959 µM | Potency [8] 0.382 µM | Potency [6] 0.27 µM

COc1ccc(CCC(=O)c2c(O)cc(O[C@@H]3O[C@H](CO)[C@@H](O)[C@H](O)[C@@H]3O[C@@H]3O[C@@H](C)[C@H](O)[C@@H](O)[C@@H]3O)cc2O)cc1O
active: Potency [1] 13.2 µM
inactive: Potency [4] | Potency [5] | Potency [8] | Potency [6]

CCCNC(=O)[C@H]1O[C@H]1C(=O)N[C@H](C(=O)N1CCC[C@@H]1C(=O)OC)C(C)CC (some centres not stated)
active: Potency [1] 13.2 µM | Potency [7] 16.6 µM | Potency [4] 16.6 µM | Potency [5] 20.9 µM | Potency [8] 14.8 µM | Potency [6] 16.6 µM

Nc1ncnc2c1ncn2[C@@H]1O[C@@H](CO)[C@H](O)[C@H]1O
inactive: Potency [9] | Potency [2] | Potency [3] | Potency [7] | Potency [4]

CCOC(=O)[C@H](CCc1ccccc1)N[C@@H](C)C(=O)N1CCCC1C(=O)O (some centres not stated)
inactive: Potency [9] | Potency [2] | Potency [3] | Potency [7] | Potency [4] | Potency [5] | Potency [8]

Nc1nc2ccc(OC(F)(F)F)cc2s1
inactive: Potency [1] | Potency [5]
active: Potency [10] 20 µM

NC(=O)c1cccc(N)c1
inactive: Potency [9] | Potency [2] | Potency [3] | Potency [7] | Potency [4] | activity (max response) [11] -2.32% | Potency [10]

O=C(CCc1ccc(O)cc1)c1c(O)cc(O)cc1O[C@@H]1O[C@H](CO)[C@H](O)[C@H](O)[C@H]1O
inactive: Potency [1] | Potency [7] | Potency [5] | Potency [8]

Cc1[nH]c(C=C2C(=O)Nc3ccccc32)c(C)c1CCC(=O)O
active: Potency [1] 14.8 µM | Potency [3] 9.35 µM | Potency [4] 13.2 µM

CO[C@H]1C=CO[C@@]2(C)Oc3c(C)c(O)c4c(O)c(c(C=NN5CCN(C)CC5)c(O)c4c3C2=O)NC(=O)C(C)=CC=C[C@H](C)[C@H](O)[C@@H](C)[C@@H](O)[C@@H](C)[C@H](OC(C)=O)[C@H]1C
inactive: Potency [1] | Potency [6]
active: Potency [7] 2.38 µM | Potency [4] 3.78 µM

Cc1cnc(Nc2ccc(F)cc2Cl)nc1-c1c[nH]c(C(=O)N[C@H](CO)c2cccc(Cl)c2)c1
active: Potency [1] 1.05 µM | Potency [11] 20 µM | Potency [10] 14.1 µM

O=C1NC(=O)[C@@H](c2cn3c4c(cccc24)CCC3)[C@H]1c1c[nH]c2ccccc12
active: Potency [1] 1.87 µM | Potency [3] 1.48 µM | Potency [4] 1.32 µM | Potency [8] 0.59 µM

C[C@H]1O[C@@H](n2cc(F)c(=O)[nH]c2=O)[C@H](O)[C@H]1O
inactive: Potency [1] | Potency [7] | Potency [4]

Nc1ccc(-c2ccc3ncc4ccc(=O)n(-c5cccc(C(F)(F)F)c5)c4c3c2)cn1
active: Potency [1] 0.0833 µM | Potency [3] 0.148 µM | Potency [11] 0.708 µM | Potency [10] 0.126 µM

CCC(=C(c1ccccc1)c1ccc(OCCN(C)C)cc1)c1ccccc1
inactive: Potency [1] | Potency [3]
active: Potency [5] 23.5 µM

CC1=C(C(=O)O)N2C(=O)[C@@H](NC(=O)C(N)c3ccccc3)[C@H]2SC1 (some centres not stated)
inactive: Potency [1] | Potency [3] | Potency [4] | Potency [5] | Potency [8] | Potency [6]

FC(F)(F)c1ccc(C=Cc2nc(COc3ccc(CCCCn4ccnn4)cc3)co2)cc1
inactive: Potency [5]
active: Potency [1] 2.35 µM | Potency [3] 0.935 µM | Potency [6] 0.0093 µM
